The text below walks through data of PubChem BioAssay (Tox21).

Assay [1] is described as follows: A CellTox Green Cytotoxicity Assay to monitor cytotoxicity in HepG2 cells - 16 hour (AID 1224876). Also: nearly all actives have a fitted effect of over 45% in size. The method, boiled down: (§1)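 Using 1536-well format, dye-containing HepG2 suspension was seeded, allowed 5 h at 37 C/5% CO2, dosed by pintool with compounds, positive and negative controls, and imaged for fluorescence across 40 h.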
A short description of assay [2]: qHTS RealTime-Glo MT Cell Viability Assay in HepG2 cells - 32 hour (AID 1224877). Also: nearly all actives have a fitted effect of over 55% in size. The procedure, abridged: (§2)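 Luminescence read-out: viable HepG2 cells reduce a prosubstrate to a NanoLuc substrate, giving a signal proportional to live cell number. Reads taken at 0, 8, 16, 24, 32 and 40 h of compound exposure at 37 C.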
Assay [3] is described as follows: A CellTox Green Cytotoxicity Assay to monitor cytotoxicity in HepG2 cells - 24 hour (AID 1224878). Also: nearly all actives have a fitted effect of over 45% in size. The procedure, abridged:
as §1

Assay [4] is described as follows: A CellTox Green Cytotoxicity Assay to monitor cytotoxicity in HepG2 cells - 40 hour (AID 1224879). Also: nearly all actives have a fitted effect of over 40% in size. Also: potency is read from the fitted curve at half-maximal effect. The procedure, abridged:
as §1

Assay [5] in a line: qHTS RealTime-Glo MT Cell Viability Assay in HEK293 cells - 0 hour (AID 1224880). Also: top concentration of the series differs between compounds; nearly all actives have a fitted effect of over 45% in size. The procedure, abridged: (§3)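 Viable HEK293 cells reduce a cell-permeant prosubstrate; the product diffuses out and is consumed by NanoLuc in the medium to give light. Compounds went in after a 5 h incubation and plates were read over the treatment course.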
A short description of assay [6]: A CellTox Green Cytotoxicity Assay to monitor cytotoxicity in HEK293 cells - 32 hour (AID 1224881). Also: nearly all actives have a fitted effect of over 40% in size. The method, boiled down:
(§4)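 Fluorescence intensity, read at 0, 8, 16, 24, 32 and 40 h of compound treatment, reflected dye binding to DNA of dead HEK293 cells; compounds (23 nL, DMSO) were added 5 h after plating cells with reagent.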

Assay [7] can be described thus: A CellTox Green Cytotoxicity Assay to monitor cytotoxicity in HepG2 cells - 0 hour (AID 1224882). Also: nearly all actives have a fitted effect of over 35% in size. The procedure, abridged:
as §1

A short description of assay [8]: qHTS RealTime-Glo MT Cell Viability Assay in HepG2 cells - 16 hour (AID 1224885). Also: nearly all actives have a fitted effect of over 50% in size. The procedure, abridged: as §2
The nature of assay [9]: qHTS RealTime-Glo MT Cell Viability Assay in HEK293 cells - 24 hour (AID 1224886). Also: nearly all actives have a fitted effect of over 50% in size. Also: potency is read from the fitted curve at half-maximal effect. As to activity change, negative = cytotoxicity: top concentration of the series differs between compounds. The method, boiled down: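 Nonlytic real-time viability readout: viable cells convert prosubstrate to NanoLuc substrate, giving luminescence proportional to live cell number. HEK293, 600 cells/well, compound added after 5 h, continuous culture at 37 C.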
In general terms: qHTS replaces the single test concentration by a dilution series.

Assay [10] is described as follows: qHTS RealTime-Glo MT Cell Viability Assay in HEK293 cells - 8 hour (AID 1224887). Also: top concentration of the series differs between compounds; nearly all actives have a fitted effect of over 50% in size. The procedure, abridged:
as §3

Assay [11] in a line: A CellTox Green Cytotoxicity Assay to monitor cytotoxicity in HEK293 cells - 16 hour (AID 1224888). Also: nearly all actives have a fitted effect of over 35% in size. The method, boiled down:
as §4

A short description of assay [12]: qHTS RealTime-Glo MT Cell Viability Assay in HepG2 cells - 0 hour (AID 1224889). Also: nearly all actives have a fitted effect of over 50% in size. The procedure, abridged:
as §2

Assay [13] is described as follows: A CellTox Green Cytotoxicity Assay to monitor cytotoxicity in HepG2 cells - 8 hour (AID 1224890). Also: nearly all actives have a fitted effect of over 45% in size. The procedure, abridged: as §1
A short description of assay [14]: qHTS assay to identify small molecule antagonists of the estrogen receptor alpha (ER-alpha) signaling pathway using the BG1 cell line in the presence of 0.1 nM 17-beta-estradiol - cell viability counter screen (AID 1259241). Also: nearly all actives have a fitted effect of over 40% in size. The procedure, abridged:
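VM7Luc4E2 cells (endogenous ER-alpha, 4×ERE-luciferase), hormone-starved 5 days in charcoal-stripped FBS, were treated with compounds plus 0.1 nM 17beta-estradiol for 22 hr at 37C; viability read in same wells as CellTiter-Fluor live-cell protease fluorescence.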

Assay [15] in a line: qHTS assay to identify small molecule antagonists of the androgen receptor (AR) signaling pathway using the MDA cell line in the presence of 0.5 nM R1881 - cell viability counter screen (AID 1259242). Also: nearly all actives have a fitted effect of over 45% in size. The procedure, abridged: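 Viability of MDA-kb2 cells was multiplexed with the luciferase AR readout; after 16 hr with compounds and R1881 at 0.5 nM final, CellTiter-Fluor fluorescence was recorded.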

In assay [16] the target is Estrogen receptor (Homo sapiens) (UniProt P03372). Briefly: qHTS assay to identify small molecule antagonists of the estrogen receptor alpha (ER-alpha) signaling pathway using the BG1 cell line in the presence of 0.1 nM 17-beta-estradiol (AID 1259244). Also: nearly all actives have a fitted effect of over 50% in size. The method, boiled down:
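Estradiol at 0.1 nM (final) stimulates the endogenous ER-alpha of VM7Luc4E2 cells carrying an ERE-driven luciferase; compounds are co-incubated 22 h at 37C and luciferase output quantified by luminescence.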

A short description of assay [17]: A CellTox Green Cytotoxicity Assay to monitor cytotoxicity in HepG2 cells - 32 hour (AID 1224883). Also: nearly all actives have a fitted effect of over 50% in size. The procedure, abridged:
as §1

Assay [18] in a line: A CellTox Green Cytotoxicity Assay to monitor cytotoxicity in HEK293 cells - 8 hour (AID 1224884). Also: nearly all actives have a fitted effect of over 35% in size. The method, boiled down: as §4
Assay [19] has as its target Androgen receptor (Homo sapiens) (UniProt P10275). As to the kind of experiment: qHTS assay to identify small molecule antagonists of the androgen receptor (AR) signaling pathway using the MDA cell line in the presence of 0.5 nM R1881 (AID 1259243). Also: nearly all actives have a fitted effect of over 50% in size. The method, boiled down: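 Reporter cells cultured without CO2 receive test chemicals, then 0.5 nM R1881 final; after 16 hr at 37C, ONE-Glo is added and light output recorded.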

The nature of assay [20]: qHTS assay to identify small molecule phospholipidosis (PLD) inducers (AID 1259344; active = well fitted curve in the direction sought with a large enough effect; an effect the other way counts as inactive or inconclusive). The method, boiled down:
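Phospholipidosis is scored by imaging LipidTOX-stained pits in HepG2 cells exposed to compound for 24 h at 37 C; pit counts and integrated intensities per well and per cell serve as outputs.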

Values without a mark were called inactive. Results filed as inconclusive are left out. Active and inactive are the calls of the source. Unless noted, calls follow the shape of the dose curve; as a rule, active = well fitted curve in the direction sought with a large enough effect in the repeat runs; inconclusive = weak or mixed curves; inactive = no such curve, though single readings can be large; an effect the other way counts as inactive or inconclusive.
% is scaled to controls: 0 for no effect and ±100 for the full control effect.

Chain of Estrogen receptor (Homo sapiens) (P03372 whole entry, looked up): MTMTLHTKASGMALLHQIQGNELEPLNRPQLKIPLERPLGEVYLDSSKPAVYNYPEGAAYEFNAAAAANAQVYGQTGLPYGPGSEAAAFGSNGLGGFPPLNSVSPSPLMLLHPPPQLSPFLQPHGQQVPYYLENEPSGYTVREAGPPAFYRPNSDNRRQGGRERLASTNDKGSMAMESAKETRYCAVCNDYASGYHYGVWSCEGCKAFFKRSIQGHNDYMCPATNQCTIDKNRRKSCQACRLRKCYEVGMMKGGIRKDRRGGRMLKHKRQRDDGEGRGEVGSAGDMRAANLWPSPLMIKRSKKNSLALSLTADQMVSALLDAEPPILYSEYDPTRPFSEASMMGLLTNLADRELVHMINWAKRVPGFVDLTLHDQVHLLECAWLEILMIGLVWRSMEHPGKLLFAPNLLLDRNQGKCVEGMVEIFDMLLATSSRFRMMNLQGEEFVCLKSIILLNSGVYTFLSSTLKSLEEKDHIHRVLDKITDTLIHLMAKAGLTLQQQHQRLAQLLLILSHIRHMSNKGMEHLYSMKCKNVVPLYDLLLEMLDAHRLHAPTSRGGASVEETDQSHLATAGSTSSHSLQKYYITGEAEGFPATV
Chain of Androgen receptor (Homo sapiens) (P10275 whole entry, looked up): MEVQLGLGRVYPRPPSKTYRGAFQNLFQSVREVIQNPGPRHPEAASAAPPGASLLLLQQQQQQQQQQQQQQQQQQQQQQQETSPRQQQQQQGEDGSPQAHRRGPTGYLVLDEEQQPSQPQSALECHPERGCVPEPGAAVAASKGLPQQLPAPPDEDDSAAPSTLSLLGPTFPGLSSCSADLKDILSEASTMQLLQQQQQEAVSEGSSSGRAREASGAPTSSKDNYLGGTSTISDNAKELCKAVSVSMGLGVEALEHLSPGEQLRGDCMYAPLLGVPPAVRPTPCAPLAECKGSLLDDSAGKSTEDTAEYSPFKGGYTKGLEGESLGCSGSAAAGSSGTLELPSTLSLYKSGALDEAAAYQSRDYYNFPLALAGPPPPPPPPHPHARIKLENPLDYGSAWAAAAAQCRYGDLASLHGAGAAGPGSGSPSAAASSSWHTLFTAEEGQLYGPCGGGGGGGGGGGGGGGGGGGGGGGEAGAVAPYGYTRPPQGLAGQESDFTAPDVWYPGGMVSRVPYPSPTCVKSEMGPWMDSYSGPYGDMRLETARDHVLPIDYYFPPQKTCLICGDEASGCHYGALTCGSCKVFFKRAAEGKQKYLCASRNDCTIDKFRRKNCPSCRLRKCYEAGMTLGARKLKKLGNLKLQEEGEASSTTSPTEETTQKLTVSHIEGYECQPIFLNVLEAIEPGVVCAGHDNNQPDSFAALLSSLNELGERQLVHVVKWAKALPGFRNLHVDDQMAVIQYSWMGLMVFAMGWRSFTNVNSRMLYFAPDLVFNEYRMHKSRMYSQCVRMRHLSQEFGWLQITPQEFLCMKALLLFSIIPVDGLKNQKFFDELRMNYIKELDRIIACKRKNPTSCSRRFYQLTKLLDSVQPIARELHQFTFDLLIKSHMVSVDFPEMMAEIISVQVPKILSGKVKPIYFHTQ

`CCOCCOCC`: the Potency entry in [1], in assay [3], in [4], in assay [5], in assay [6] and in assay [7] was “inactive” each time. The Potency entry in assay [9], in assay [10], in assay [11], in assay [12] and in [13] was “inactive” each time. Besides, the compound was called inactive in [2], in assay [8], in assay [14], in [15] and in assay [16].
Turning to `C=CC(=O)CCCCC`, the Potency result in assay [1], in assay [3], in assay [4], in [5], in [6] and in [17] was “inactive” throughout. Also, the Potency entry in assay [18], in [9], in assay [10], in assay [11], in assay [12] and in assay [13] was “inactive” in each case. Moreover, the compound was called inactive in assay [2], in assay [8], in [14] and in [15].
As for `CCCCSCCCC`, the Potency result in [1], in assay [3], in [4], in assay [5], in assay [6] and in assay [7] was “inactive” in each case. The Potency entry in assay [18], in assay [9], in assay [11], in [12] and in assay [13] was “inactive” throughout. Moreover, the outcome in assay [2], in assay [8], in assay [14] and in assay [15] was inactive.
On to `COc1cc2c(cc1OC)C(=O)C(CC1CCN(Cc3ccccc3)CC1)C2` (stereo not drawn), for which the Potency entry in [1], in assay [3], in [5], in assay [6], in [7] and in assay [18] was “inactive” throughout. For the same compound, the Potency entry in [11], in assay [12], in [13] and in assay [19] was “inactive” each time. Also, the result in assay [2], in assay [8], in assay [14], in assay [15], in [16] and in [20] was inactive. Besides, the Potency in [4] and in assay [9] was 21.3 µM (active) each time.
On to `CC(C)(CO)C(O)C(=O)NCCCO` (stereo not drawn), for which the Potency result in assay [1], in assay [3], in assay [4], in assay [5], in assay [6] and in assay [7] was “inactive” throughout. Moreover, the Potency entry in [9], in assay [10], in assay [11], in assay [12] and in assay [13] was “inactive” each time. The call in assay [2], in assay [8], in [14], in [15] and in assay [16] was inactive.
Take `O=C1NC(c2ccccc2)(c2ccccc2)C(=O)N1COP(=O)(O)O`: the Potency entry in assay [1], in [3], in [4], in assay [5], in assay [6] and in assay [7] was “inactive” in each case. Further, the Potency result in [9], in assay [10], in assay [11], in assay [12], in assay [13] and in assay [19] was “inactive” throughout. The outcome in assay [2], in [8], in assay [14] and in [15] was inactive.
On to `N[C@@H](Cc1ccc(O)cc1)C(=O)O`, for which the cytotoxicity increase in assay [1] was -12.3% [at 6.97 µM]; in assay [4] it was -8.31% [at 6.97 µM]; in assay [6] it was 4.36% [at 6.97 µM]; in [18], -1.4% [at 6.97 µM]; in [13], -2.53% [at 6.97 µM]. Moreover, the activity change, negative = cytotoxic is -0.0666% [at 6.97 µM] in assay [2] and 0.618% [at 6.97 µM] in assay [8]. In addition, the figures for the cytotoxicity in assay [3] and in assay [7] were -12.9% [at 6.97 µM] and 1.32% [at 6.97 µM], respectively. The activity change, negative = cytotoxicity in assay [5] is 4.85% [at 6.97 µM]; in assay [9], -0.381% [at 6.97 µM]; in assay [12], -4.17% [at 6.97 µM]; in [14] it was -0.913% [at 8.39 µM]. Further, in assay [11], the activity change is 0.851% [at 6.97 µM, hits give high values]. Moreover, in assay [15], the viability change, negative = cytotoxic was 0.626% [at 8.39 µM]. Also, in assay [20], the call was inactive.
